From the supplement of paper PMC11001985
A number with no mark means an inactive call.

Compound: C#CCNC(=O)CCSSCCC(=O)NCCc1ccc(C=O)c(C=O)c1
Test: lysine labeling ratio R10:1 (500 µM / 50 µM probe), SILAC-ABPP in living cells; higher = lower intrinsic lysine reactivity toward the probe, active = 2 or less
Details: HeLa; probe concentrations 500 vs 50 µM
In short: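 R, given per lysine, is the filtered median high-probe/low-probe MS1 peptide ratio, with the median then taken across forward and reverse replicates. Cells were living SILAC light and heavy HeLa cells in PBS at room temperature, labelled with 50 µM or 500 µM of an alkyne-tagged, disulfide-linked lysine probe. The ceiling applied is 20.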

UniProt Q15149, sequence (Q15149 whole entry): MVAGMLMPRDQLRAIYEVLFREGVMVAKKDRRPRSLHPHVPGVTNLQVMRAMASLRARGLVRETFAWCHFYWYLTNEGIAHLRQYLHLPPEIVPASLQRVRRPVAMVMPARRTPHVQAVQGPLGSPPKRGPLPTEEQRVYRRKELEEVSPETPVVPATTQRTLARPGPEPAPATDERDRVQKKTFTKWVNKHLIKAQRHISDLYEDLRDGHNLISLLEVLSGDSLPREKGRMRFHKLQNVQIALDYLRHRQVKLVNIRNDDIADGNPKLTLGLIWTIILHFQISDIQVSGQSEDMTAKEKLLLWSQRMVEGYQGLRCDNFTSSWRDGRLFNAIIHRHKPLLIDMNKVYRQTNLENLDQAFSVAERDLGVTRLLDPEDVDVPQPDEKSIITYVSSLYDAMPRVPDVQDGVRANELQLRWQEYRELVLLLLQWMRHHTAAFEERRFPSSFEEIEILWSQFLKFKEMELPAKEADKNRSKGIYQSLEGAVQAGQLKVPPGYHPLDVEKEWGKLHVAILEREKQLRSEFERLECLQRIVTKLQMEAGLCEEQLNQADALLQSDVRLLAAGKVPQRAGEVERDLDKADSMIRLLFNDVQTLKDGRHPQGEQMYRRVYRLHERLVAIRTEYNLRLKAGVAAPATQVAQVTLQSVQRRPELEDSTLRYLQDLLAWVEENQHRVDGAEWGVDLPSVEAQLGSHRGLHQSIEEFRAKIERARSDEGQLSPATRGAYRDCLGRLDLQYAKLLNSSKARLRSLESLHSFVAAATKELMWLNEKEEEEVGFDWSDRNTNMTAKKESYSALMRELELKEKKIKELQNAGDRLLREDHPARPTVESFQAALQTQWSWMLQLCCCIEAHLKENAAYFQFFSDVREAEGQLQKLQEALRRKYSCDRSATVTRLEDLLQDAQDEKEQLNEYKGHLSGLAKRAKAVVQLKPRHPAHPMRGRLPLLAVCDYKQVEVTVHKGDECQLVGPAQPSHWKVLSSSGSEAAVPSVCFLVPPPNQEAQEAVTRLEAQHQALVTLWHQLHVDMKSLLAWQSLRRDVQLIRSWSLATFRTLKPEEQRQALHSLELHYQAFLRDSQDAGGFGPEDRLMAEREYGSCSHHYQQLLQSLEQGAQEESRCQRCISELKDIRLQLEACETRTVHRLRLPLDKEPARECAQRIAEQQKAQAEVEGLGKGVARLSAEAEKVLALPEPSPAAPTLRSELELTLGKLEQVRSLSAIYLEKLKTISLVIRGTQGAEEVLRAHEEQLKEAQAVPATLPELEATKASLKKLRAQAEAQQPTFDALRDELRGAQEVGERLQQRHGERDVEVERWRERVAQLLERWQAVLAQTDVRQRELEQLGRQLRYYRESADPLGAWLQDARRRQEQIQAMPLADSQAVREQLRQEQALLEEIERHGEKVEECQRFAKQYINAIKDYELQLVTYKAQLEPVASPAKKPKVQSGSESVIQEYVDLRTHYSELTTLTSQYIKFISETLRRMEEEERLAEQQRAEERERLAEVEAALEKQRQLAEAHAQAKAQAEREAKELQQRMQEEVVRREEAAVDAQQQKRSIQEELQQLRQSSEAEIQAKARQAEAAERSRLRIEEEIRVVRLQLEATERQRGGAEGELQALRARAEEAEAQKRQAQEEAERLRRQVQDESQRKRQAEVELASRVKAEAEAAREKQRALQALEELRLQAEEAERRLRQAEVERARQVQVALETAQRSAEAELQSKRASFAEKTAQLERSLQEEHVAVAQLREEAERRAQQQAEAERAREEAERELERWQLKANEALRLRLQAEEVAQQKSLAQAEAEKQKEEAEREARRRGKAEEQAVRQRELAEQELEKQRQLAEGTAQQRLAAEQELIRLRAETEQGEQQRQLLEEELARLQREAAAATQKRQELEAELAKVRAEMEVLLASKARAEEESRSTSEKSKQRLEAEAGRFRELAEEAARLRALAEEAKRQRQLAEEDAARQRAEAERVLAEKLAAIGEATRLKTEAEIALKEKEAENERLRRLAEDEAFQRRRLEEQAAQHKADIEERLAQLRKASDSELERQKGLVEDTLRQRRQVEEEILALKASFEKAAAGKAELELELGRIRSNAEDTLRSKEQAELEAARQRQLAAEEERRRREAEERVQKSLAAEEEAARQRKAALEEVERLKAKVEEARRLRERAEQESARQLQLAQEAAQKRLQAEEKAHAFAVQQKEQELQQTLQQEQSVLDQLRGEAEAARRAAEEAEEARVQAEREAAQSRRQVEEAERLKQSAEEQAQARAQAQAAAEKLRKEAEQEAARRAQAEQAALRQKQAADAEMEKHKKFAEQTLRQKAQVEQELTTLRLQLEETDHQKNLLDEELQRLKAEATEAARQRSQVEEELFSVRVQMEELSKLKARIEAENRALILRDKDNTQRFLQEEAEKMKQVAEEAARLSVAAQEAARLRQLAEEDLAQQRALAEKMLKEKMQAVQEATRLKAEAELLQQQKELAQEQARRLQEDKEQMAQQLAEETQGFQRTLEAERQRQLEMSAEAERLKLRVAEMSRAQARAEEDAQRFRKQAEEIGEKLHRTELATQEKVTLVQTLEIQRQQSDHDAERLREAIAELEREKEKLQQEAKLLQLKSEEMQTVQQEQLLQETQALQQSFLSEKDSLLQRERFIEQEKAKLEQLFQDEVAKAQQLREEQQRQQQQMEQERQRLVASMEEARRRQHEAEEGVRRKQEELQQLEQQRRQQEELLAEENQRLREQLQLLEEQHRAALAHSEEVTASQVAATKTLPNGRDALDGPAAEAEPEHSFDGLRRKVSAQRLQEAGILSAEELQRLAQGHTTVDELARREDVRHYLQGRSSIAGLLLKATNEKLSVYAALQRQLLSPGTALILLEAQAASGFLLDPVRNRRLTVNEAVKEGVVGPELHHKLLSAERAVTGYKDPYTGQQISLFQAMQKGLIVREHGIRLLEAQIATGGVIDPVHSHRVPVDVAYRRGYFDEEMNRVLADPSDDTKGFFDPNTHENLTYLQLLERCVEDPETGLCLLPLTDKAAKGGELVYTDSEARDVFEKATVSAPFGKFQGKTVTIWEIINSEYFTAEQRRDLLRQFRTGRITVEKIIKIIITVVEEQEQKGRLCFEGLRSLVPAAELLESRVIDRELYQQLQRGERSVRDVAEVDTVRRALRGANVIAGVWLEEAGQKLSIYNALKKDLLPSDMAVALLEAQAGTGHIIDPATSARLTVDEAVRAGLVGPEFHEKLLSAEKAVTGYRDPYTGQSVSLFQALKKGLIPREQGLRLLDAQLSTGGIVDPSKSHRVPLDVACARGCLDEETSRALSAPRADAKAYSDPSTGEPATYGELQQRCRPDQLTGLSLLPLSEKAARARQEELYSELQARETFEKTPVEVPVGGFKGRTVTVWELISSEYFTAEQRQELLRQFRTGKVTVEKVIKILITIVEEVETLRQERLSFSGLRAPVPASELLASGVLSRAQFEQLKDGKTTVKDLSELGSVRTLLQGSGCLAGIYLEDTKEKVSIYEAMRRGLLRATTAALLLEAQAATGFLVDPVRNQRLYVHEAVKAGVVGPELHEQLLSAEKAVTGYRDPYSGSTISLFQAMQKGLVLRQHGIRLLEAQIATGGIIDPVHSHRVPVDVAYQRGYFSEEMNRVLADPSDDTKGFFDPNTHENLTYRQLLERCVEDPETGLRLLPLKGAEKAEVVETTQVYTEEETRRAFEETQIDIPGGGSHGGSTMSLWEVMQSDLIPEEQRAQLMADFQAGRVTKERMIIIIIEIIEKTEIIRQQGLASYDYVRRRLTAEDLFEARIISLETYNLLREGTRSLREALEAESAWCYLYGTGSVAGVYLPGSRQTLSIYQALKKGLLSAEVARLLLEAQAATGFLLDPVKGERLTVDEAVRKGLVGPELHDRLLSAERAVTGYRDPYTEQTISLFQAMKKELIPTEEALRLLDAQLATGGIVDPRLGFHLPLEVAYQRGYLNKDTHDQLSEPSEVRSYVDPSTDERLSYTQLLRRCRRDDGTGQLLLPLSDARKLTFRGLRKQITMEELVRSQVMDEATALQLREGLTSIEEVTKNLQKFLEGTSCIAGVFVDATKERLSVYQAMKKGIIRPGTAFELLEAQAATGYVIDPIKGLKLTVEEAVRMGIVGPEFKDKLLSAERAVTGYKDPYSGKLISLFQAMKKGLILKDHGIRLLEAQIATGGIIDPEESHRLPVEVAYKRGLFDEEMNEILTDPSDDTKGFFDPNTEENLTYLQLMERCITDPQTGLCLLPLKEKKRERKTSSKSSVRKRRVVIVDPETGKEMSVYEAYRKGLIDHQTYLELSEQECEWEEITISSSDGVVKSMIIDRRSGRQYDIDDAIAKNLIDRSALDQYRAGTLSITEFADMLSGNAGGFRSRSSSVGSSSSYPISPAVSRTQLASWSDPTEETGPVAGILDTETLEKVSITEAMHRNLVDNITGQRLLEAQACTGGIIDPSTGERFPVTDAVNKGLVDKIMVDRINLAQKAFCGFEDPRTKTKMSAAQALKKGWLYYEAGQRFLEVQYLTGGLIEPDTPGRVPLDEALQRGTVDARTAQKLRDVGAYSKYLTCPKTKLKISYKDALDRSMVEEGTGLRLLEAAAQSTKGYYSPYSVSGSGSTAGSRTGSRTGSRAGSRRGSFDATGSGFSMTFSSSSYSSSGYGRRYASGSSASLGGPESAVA
UniProt P08727, sequence (P08727 whole entry): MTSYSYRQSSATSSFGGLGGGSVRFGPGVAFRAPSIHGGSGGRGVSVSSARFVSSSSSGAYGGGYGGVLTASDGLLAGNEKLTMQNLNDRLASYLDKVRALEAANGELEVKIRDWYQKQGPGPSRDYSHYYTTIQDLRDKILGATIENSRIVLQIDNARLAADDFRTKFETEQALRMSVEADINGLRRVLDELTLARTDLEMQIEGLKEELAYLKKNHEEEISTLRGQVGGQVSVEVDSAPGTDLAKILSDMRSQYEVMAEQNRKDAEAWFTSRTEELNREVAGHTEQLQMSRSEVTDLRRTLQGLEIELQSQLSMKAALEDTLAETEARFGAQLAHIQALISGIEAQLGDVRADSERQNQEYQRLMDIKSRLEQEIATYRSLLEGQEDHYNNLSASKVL

| Target | lysine labeling ratio R10:1 |
| --- | --- |
| RPS3A (lysine site: K56) (UniProt P61247) | 1.81 (active) |
| CAPZB (lysine site: K95) (UniProt P47756) | 3.24 |
| TAGLN2 (lysine site: K171) (UniProt P37802) | 8.2 |
| MYH9 (lysine site: K1835) (UniProt P35579) | 1.11 (active) |
| MYH10 (lysine site: K1782) (UniProt P35580) | 1.76 (active) |
| PTPRF (lysine site: K1016) (UniProt P10586) | 3.97 |
| FLNA (lysine site: K1294) (UniProt P21333) | 2.32 |
| UniProt P62263 (lysine site: K106) | 5.29 |
| UniProt P25705 (lysine site: K434) | 1.73 (active) |
| UniProt Q15149 (lysine site: K1552) | 2.31 |
| UniProt Q99623 (lysine site: K250) | 3.72 |
| UniProt Q15149 (lysine site: K4140) | 3.87 |
| UniProt P08727 (lysine site: K265) | 3.48 |
| EDIL3 (lysine site: K235) (UniProt O43854) | 7.28 |
| KRT18 (lysine site: K118) (UniProt P05783) | 6.22 |
| ACOT7 (lysine site: K198) (UniProt O00154) | 2.95 |
| CYR61 (lysine site: K203) (UniProt O00622) | 2.96 |
| MYH9 (lysine site: K1387) (UniProt P35579) | 1.88 (active) |
| PCNA (lysine site: K254) (UniProt P12004) | 1.56 (active) |
| ILF3 (lysine site: K214) (UniProt Q12906) | 1.16 (active) |

| Target | lysine labeling ratio R10:1 |
| --- | --- |
| LAMB1 (lysine site: K184) (UniProt P07942) | 1.21 (active) |
| SLC3A2 (lysine site: K257) (UniProt P08195) | 1.64 (active) |
| KRAS (lysine site: K128) (UniProt P01116) | 1.02 (active) |
| TXLNA (lysine site: K256) (UniProt P40222) | 3.67 |
| THBS1 (lysine site: K50) (UniProt P07996) | 4.26 |
| LAMC1 (lysine site: K1329) (UniProt P11047) | 1.2 (active) |
| LRPAP1 (lysine site: K182) (UniProt P30533) | 0.73 (active) |
| NPR3 (lysine site: K456) (UniProt P17342) | 0.78 (active) |
| EEF2 (lysine site: K407) (UniProt P13639) | 1.45 (active) |
| UniProt Q16363 (lysine site: K1723) | 2.13 |
| GAPDH (lysine site: K194) (UniProt P04406) | 6.75 |
| CDH13 (lysine site: K161) (UniProt P55290) | 6.29 |
| HNRNPU (lysine site: K609) (UniProt Q00839) | 1.53 (active) |
| LDLR (lysine site: K603) (UniProt P01130) | 1.19 (active) |
| SPTAN1 (lysine site: K1141) (UniProt Q13813) | 17.4 |
| CKAP4 (lysine site: K223) (UniProt Q07065) | 2.5 |
| TMEM30A (lysine site: K279) (UniProt Q9NV96) | 1.73 (active) |
| NECTIN3 (lysine site: K301) (UniProt Q9NQS3) | 1.83 (active) |
| ROBO1 (lysine site: K232) (UniProt Q9Y6N7) | 5.29 |
| CACNA2D1 (lysine site: K88) (UniProt P54289) | 1.78 (active) |
